Reference: PubChem BioAssay (NCI)
This is part of a sample that, as a whole, favours compounds with a hit. Of some 79,000 tested, about 15% had one in any assay. Unmarked numbers belong to inactive results. The source made the active and inactive calls. Rule as the data show it: active = growth inhibition above about 70%; inactive = the rest.

Key:
[1] = NCI Yeast Anticancer Drug Screen. Data for the rad50 strain (AID 155);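 also: 0% = growth of vehicle-only cultures of the same strain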; details: S. cerevisiae rad50 strain growth inhibition, stronger effect = higher value
Method in brief: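 Relative growth inhibition (compound vs vehicle) was measured in yeast with a defined repair-gene alteration.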

[2] = NCI Yeast Anticancer Drug Screen. Data for the mec2-1 strain (AID 157); details: S. cerevisiae mec2-1 strain, stronger effect = higher value
Method in brief: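 Growth inhibition is read against vehicle-treated controls after compound exposure of the mec2-1 yeast strain, which is defective in DNA damage repair or cell cycle control.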

[3] = NCI Yeast Anticancer Drug Screen. Data for the sgs1 mgt1 strain (AID 161);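 also: 0% = growth of cultures given vehicle only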; details: S. cerevisiae sgs1 mgt1 strain, stronger effect = higher value
Method in brief: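 Compounds are added to genetically altered yeast, and growth is compared with cultures given vehicle alone to give percent inhibition.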

[4] = NCI Yeast Anticancer Drug Screen. Data for the cln2 rad14 strain (AID 165);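 also: 0% = growth equal to vehicle treated cultures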; details: S. cerevisiae cln2 rad14 strain, stronger effect = higher value
Method in brief: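 Growth inhibition, relative to vehicle-treated controls, is the read-out. The test organism is a yeast strain with defined genetic alterations, cln2 rad14.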

[5] = NCI Yeast Anticancer Drug Screen. Data for the bub3 strain (AID 167); details: S. cerevisiae bub3 mutant strain, stronger effect = higher value
Method in brief: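 Screening used yeast with an engineered genetic alteration affecting cell cycle control. Compound-exposed cultures were compared with vehicle cultures, and reduced growth was taken as inhibition.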

[6] = NCI Yeast Anticancer Drug Screen. Data for the mlh1 rad18 strain (AID 175); details: S. cerevisiae mlh1 rad18 strain growth inhibition, stronger effect = higher value
Method in brief: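 Cells of a genetically altered yeast strain, deficient in DNA damage repair, were treated with compound. Their growth was then compared with that of vehicle-treated cultures to give inhibition.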

[7] = at 5.0 µM (retest, dose inferred, filed as 0.5)
[8] = at 50.0 µM (retest, dose inferred, filed as 5.0)

| Compound | growth inhibition [1, 7] [%] | growth inhibition [1, 8] | growth inhibition ([1]; at 50.0 µM) | growth inhibition [2, 7] [%] | growth inhibition [2, 8] | growth inhibition ([2]; at 50.0 µM) | growth inhibition [3, 7] | growth inhibition [3, 8] | growth inhibition ([3]; at 50.0 µM) | growth inhibition [4, 7] [%] | growth inhibition [4, 8] | growth inhibition ([4]; at 50.0 µM) | growth inhibition [5, 7] [%] | growth inhibition [5, 8] | growth inhibition ([5]; at 50.0 µM) | growth inhibition [6, 7] [%] | growth inhibition [6, 8] | growth inhibition ([6]; at 50.0 µM) |
| --- | --- | --- | --- | --- | --- | --- | --- | --- | --- | --- | --- | --- | --- | --- | --- | --- | --- | --- |
| NC(=O)c1ccc[n+](CC(=O)Nc2ccc(Cl)cc2)c1 | 2 | -3% | 5.6% | -9 | -4% | -1.35% | -5% | -28% | -7.2% | -1 | -6% | -57.3% | 0 | -11% | 31% | 11 | 4% | -13.9% |
| Cn1c2c(c3ccccc31)CCN(CCCN1CCN(c3cccc(Cl)c3)CC1)C2=O | 32 | 32% | 79.2% (active) | 7 | 7% | 54.1% | 22% | 22% | 78.7% (active) | 11 | 11% | 73.8% (active) | 2 | 2% | 80% (active) | 25 | 25% | 71% (active) |
| CC(C)=CCC/C(=C/CC/C(C)=C/CCc1ccoc1)C(=O)O | -5 | 20% | 72.8% (active) | 3 | 26% | 44.1% | -9% | 41% | 59.4% | 17 | 73% (active) | 42.7% | -9 | 64% | 53% | 2 | 35% | 62.3% |
| O=Nc1c(-c2c[nH]c3ccccc23)[nH]c2ccccc12 | 8 | 60% | 51.1% | 7 | 44% | 24.2% | 13% | 56% | 16% | -8 | 33% | 16.9% | 13 | 84% (active) | 69% | 12 | 53% | 26.1% |
| O=S(=O)(CCNCCCCC1CCCCC1)SCCNCCCCC1CCCCC1 | 48 | 99% (active) | 68.3% | 3 | 99% (active) | 49.1% | 70% (active) | 99% (active) | 55.1% | 10 | 99% (active) | 56.5% | 16 | 99% (active) | 98.8% (active) | 38 | 99% (active) | 47% |
| O=C(Nc1cccc(Cl)c1)Oc1c(Br)cc(Br)cc1Br | 18 | 98% (active) | 99% (active) | 22 | 99% (active) | 98.7% (active) | 34% | 98% (active) | 99% (active) | -4 | 98% (active) | 94.5% (active) | -7 | 99% (active) | 97.1% (active) | 24 | 99% (active) | 99.4% (active) |
| Cc1ccc(NC(=S)SCc2ccco2)cc1Cl | 22 | 99% (active) | 99.5% (active) | 5 | 99% (active) | 99.8% (active) | 12% | 99% (active) | 99.7% (active) | -3 | 99% (active) | 99.5% (active) | -3 | 99% (active) | 99.7% (active) | 20 | 99% (active) | 99.6% (active) |
| Cc1ccc(S(=O)(=O)NNc2nc(N(C)C)nc(N(C)C)n2)cc1 | 1 | 7% | 9.15% | 7 | 14% | 5.4% | 3% | 13% | 5.5% | 4 | 4% | 52.2% | -1 | 4% | 4.4% | 2 | 8% | 3.85% |
| C=CC(=O)N1C/C(=C\c2ccc([N+](=O)[O-])cc2)C(=O)/C(=C/c2ccc([N+](=O)[O-])cc2)C1 | 46 | 96% (active) | 28.7% | 33 | 97% (active) | 51.5% | 39% | 97% (active) | 87.3% (active) | 26 | 96% (active) | 88% (active) | 25 | 96% (active) | 83.9% (active) | 58 | 96% (active) | 81.5% (active) |
| Clc1ccc(CN2COc3c(cc(Cl)c4cccnc34)C2)cc1Cl | 43 | 97% (active) | 95.4% (active) | -12 | 97% (active) | 97.5% (active) | 10% | 98% (active) | 70.6% (active) | -11 | 97% (active) | 44.4% | 3 | 97% (active) | -4.9% | 13 | 96% (active) | 47.9% |
